Data taken from PubChem BioAssay AID1159580 (chemical genetic matrix, 2015).
Values joined by “and” are separate entries in the source; they are usually repeats but may differ in a detail not shown here. Equal values may be shown once. The whole screen tested about 5,500 compounds, of which about 2,000 (36%) were called active. About 18% were inconclusive and are not listed. Cut-off read from the data, not from the text of the source: active = normalized growth mostly below about 0.91 (no sharp cut-off); inconclusive = no clear call, values can overlap the other calls; inactive = mostly above about 0.92. The list shows a part of the results.

Assay: chemical genetic growth profiling, strain panel (AID 1159580);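 note: tested at 20 µM; growth read once vehicle control cultures reached saturation at 30 °C; 1 = growth at the plate median or of vehicle wells; lower values mean less growth of the strain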
Conditions: S. cerevisiae deletion strains, growth OD

Measured: normalized growth

CC(=O)Nc1ccc(O)cc1
inactive: locus YAL021C, strain ccr4, hits give low values 1.02 | locus YAL026C, strain drs2, hits give low values 1.02 | locus YAL030W, strain snc1, hits give low values 1.02 | locus YBL061C, strain skt5, hits give low values 1.02 | locus YBR009C, strain hhf1, hits give low values 1.01 | locus YBR021W, strain FUR4, hits give low values 1.09 | locus YBR023C, strain chs3, hits give low values 1.02 | locus YBR171W, strain sec66, hits give low values 1.02 | locus YBR229C, strain ROT2, hits give low values 0.985 | locus YBR231C, strain swc5, hits give low values 1.02 | locus YBR279W, strain paf1, hits give low values 1 | locus YCL011C, strain gbp2, hits give low values 1.01 | locus YCL016C, strain dcc1, hits give low values 1.01 | locus YCL029C, strain bik1, hits give low values 0.979 | locus YCL069W, strain vba3, hits give low values 1.01 | locus YCR088W, strain abp1, hits give low values 1.01 | locus YDL005C, strain med2, hits give low values 1.02 | locus YDL035C, strain GPR1, hits give low values 0.984 | locus YDL040C, strain nat1, hits give low values 1.01 | locus YDL074C, strain BRE1, hits give low values 1.05 | locus YDL101C, strain DUN1, hits give low values 1.01 | locus YDL134C, strain PPH21, hits give low values 0.985 | locus YDL185W, strain tfp1, hits give low values 0.935 | locus YDL192W, strain arf1, hits give low values 0.981 | locus YDR001C, strain nth1, hits give low values 1.02 | locus YDR069C, strain doa4, hits give low values 1.02 | locus YDR101C, strain arx1, hits give low values 0.988 | locus YDR137W, strain rgp1, hits give low values 1.01 | locus YDR159W, strain sac3, hits give low values 1.01 | locus YDR162C, strain NBP2, hits give low values 0.951 | locus YDR195W, strain ref2 1.01 | locus YDR297W, strain sur2, hits give low values 1.02 | locus YDR318W, strain mcm21, hits give low values 0.973 | locus YDR334W, strain swr1, hits give low values 1.02 | locus YDR335W, strain msn5, hits give low values 1.01 | locus YDR388W, hits give low values 0.988 | locus YDR392W, strain spt3, hits give low values 0.993 | locus YDR502C, strain sam2, hits give low values 1 | locus YEL003W, strain gim4, hits give low values 1.03 | locus YEL037C, strain rad23, hits give low values 1.02 | locus YEL061C, strain CIN8 (second series), hits give low values 1.01 | locus YEL061C, strain CIN8, hits give low values 0.971 | locus YER015W, strain faa2, hits give low values 1 | locus YER016W, strain bim1, hits give low values 0.987 | locus YER110C, hits give low values 0.992 | locus YER111C, strain swi4, hits give low values 1.01 | locus YER155C, strain BEM2 (second series), hits give low values 1.02 | locus YER155C, strain BEM2, hits give low values 0.978 | locus YER167W, strain BCK2, hits give low values 0.991 | locus YFR010W, strain ubp6, hits give low values 1.01 | locus YGL078C, strain dbp3, hits give low values 0.936 | locus YGL086W, strain mad1, hits give low values 0.987 | locus YGL167C, strain pmr1, hits give low values 1.03 | locus YGL173C, strain kem1, hits give low values 1.02 | locus YGL227W, strain vid30, hits give low values 1.02 | locus YGL240W, strain doc1, hits give low values 1.01 | locus YGL248W, strain PDE1, hits give low values 0.982 | locus YGL253W, strain hxk2, hits give low values 1.01 | locus YGR135W, strain pre9, hits give low values 0.996 | locus YGR229C, strain SMI1, hits give low values 0.972 | locus YGR252W, strain gcn5, hits give low values 1.16 | locus YHR013C, strain ard1, hits give low values 1.02 | locus YHR027C, strain rpn1, hits give low values 1.01 | locus YHR030C, strain SLT2, hits give low values 0.985 and 0.986 | locus YHR079C, strain IRE1 (second series), hits give low values 0.987 | locus YHR079C, strain IRE1, hits give low values 0.986 | locus YHR094C, strain hxt1, hits give low values 0.979 | locus YHR129C, strain ARP1, hits give low values 0.977 | locus YHR142W, strain chs7, hits give low values 1.01 | locus YHR200W, strain rpn10, hits give low values 0.983 | locus YIL066C, strain RNR3, hits give low values 0.977 | locus YIL073C, strain SPO22, hits give low values 1.04 | locus YIL125W, strain kgd1, hits give low values 0.944 | locus YIR030C, strain dcg1, hits give low values 0.977 | locus YJL092W, strain hpr5, hits give low values 1 | locus YJL095W, strain BCK1 (second series), hits give low values 1.02 | locus YJL095W, strain BCK1, hits give low values 1 and 0.986 | locus YJL115W, strain asf1, hits give low values 1.02 | locus YJL129C, strain trk1, hits give low values 1.01 | locus YJL134W, strain LCB3, hits give low values 0.981 | locus YJL154C, strain vps35, hits give low values 1.01 | locus YJL164C, strain tpk1, hits give low values 0.997 | locus YJL166W, strain qcr8, hits give low values 1 | locus YJL168C, strain set2, hits give low values 0.975 | locus YJL187C, strain SWE1 (second series), hits give low values 1.01 | locus YJR043C, strain POL32, hits give low values 0.978 | locus YJR066W, strain TOR1, hits give low values 0.99
